HCMV inh – inhibitors of human cytomegalovirus; 410,000 tested, 4.5% active; activity change, negative = inhibition, % at 57.5 µM; HFF cells, HCMV-luciferase reporter, 72 h; stronger effect = lower value; AID 1259415; in the data active = activity change below about -60%; inconclusive = no clear call, values can overlap the other calls; inactive = above about -39%
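Two-dose cell screen: HFF monolayers treated with compounds and infected with luciferase-expressing HCMV at 1 PFU/cell, 72 h at 37C, then lysed for luciferase measurement.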
HCV inh – HCV inhibition; Potency, µM (top dose mostly 41.8 µM), for inactives: top-dose activity change, negative = inhibition, usual class: inhibitors; Huh7.5.1 HCVcc-Cre infection, luciferase reporter, 44 h; 340,000 tested, 3.4% active; active = well fitted inhibition curve with a large enough effect; inconclusive = small, poorly fitted or top-dose-only effect, or another doubt; inactive = no such curve, though single readings can be large or run the other way; note: potency is the fitted concentration of half-maximal effect
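Compounds are dispensed onto cells plated 4 h earlier at 1,000 per well, with HCVcc-Cre virus (about 0.5 moi) added next. Following 44 h of culture, luminescent signal is measured for 15 sec after 15 min with substrate at room temperature.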
Lassa entry inh – inhibitors of Lassa virus binding or cell entry; Potency, µM (titrated, usually from 37.9 µM), for the others: at the highest dose activity change, negative = inhibition, most hits filed as inhibitors; Lassa virus pseudotype entry inhibition, cell reporter; 300,000 tested, 1.2% active; calls by dose curve; tested in HEK293 cells; note: potency is the fitted concentration of half-maximal effect; nearly all actives have a fitted effect of over 50% in size
FMDV inh – foot and mouth disease virus antiviral activity. FMDV antiviral cell-based qHTS. Potency, µM (series often up to 57.9 µM), without a hit: at the top dose activity change, negative = inhibition, usual class: inhibitors. 410,000 tested, 1.2% active; calls by dose curve; tested in HEK293T cells; note: read-out not given here; potency is the fitted concentration of half-maximal effect; nearly all actives have a fitted effect of over 45% in size
MARV entry inh – inhibitors of Marburg virus binding or cell entry | Potency, µM (titrated, usually from 37.8 µM), for inactives: at the top dose activity change, negative = inhibition, hits mostly inhibitors | AID 540276 | Marburg virus pseudotyped entry inhibition, cell reporter | 300,000 tested, 1.8% active; calls by dose curve; tested in HEK293 cells; note: potency is the fitted concentration of half-maximal effect
An asterisk follows results filed as active; ? = inconclusive; . = no result shown; ! = not active in a repeat; [ ] = dose if it differs, or a comment. The list is not random: actives were taken first. Their share in the collection is about 7.9%. % is set by controls: 0 for no effect and ±100 for the full control effect.

SMILES	HCMV inh	HCV inh	Lassa entry inh	FMDV inh	MARV entry inh
COc1ccc(-c2c3c(=O)n(C)c(=O)n(C)c3c3n2-c2ccccc2NC3c2ccco2)cc1 (centres undefined)	14	.	0%[46.1 µM]	?	?
CCOC(=O)c1c(N)sc(N)c1C(=O)OCC	-1	12%	-4%	32µM*	-11%
O=[N+]([O-])c1nn(-c2ccc3c(c2)OCCO3)n(O)c1=NC1CCN(Cc2ccccc2)CC1	-35	?	.	4%	.
CCOc1ccc(NC(=S)NC(=O)c2cnn(CC)c2)c([N+](=O)[O-])c1	18	-18%	-23%[46.1 µM]	-15%	-12%[46.1 µM]
CN(C)c1ccc(C(CNS(=O)(=O)c2ccc([N+](=O)[O-])cc2)N2CCOCC2)cc1 (centres undefined)	9	0%	6%	-9%	4%[46.1 µM]
COC(=O)c1sccc1S(=O)(=O)N(CC(=O)NCc1ccccc1)c1ccc(C)c(C)c1	1	.	?	46%	.
O=C(Nc1cccc2ncccc12)c1ccc(OCc2ccccc2)cc1	?	16µM*	.	?	.
CCn1cc(C(=O)N2CCN(c3cccc(Cl)c3)CC2)c(=O)c2cc(S(=O)(=O)N3CCCCC3)ccc21	11	.	-14%[46.1 µM]	-4%	7%[46.1 µM]
CC(=O)N1CCN(c2ccc(NCc3ccc(F)cc3)cc2)CC1	-40	?	.	?	.
CCCCOc1ccc(CN2CCSCC2)cc1	14	13%	.	26%	.
CCC(=O)N1CCc2cc(Br)cc(S(=O)(=O)N3CCCC(C(=O)NCc4cccc(OC)c4)C3)c21 (centres undefined)	-35	.	12%[46.1 µM]	9%	-25%[46.1 µM]
COC(=O)C1=C(C)OC(N)=C(C#N)[C@H]1c1ccc(OC)c(OC)c1OC	.	.	.	.	7%
O=C(CSc1nccn1Cc1ccccc1)NCc1ccco1	46	.	-6%[46.1 µM]	39%	.
CCN1CCN(Cc2ccc(NC(=O)c3ccc(C)c(NC(=O)c4cccc5[nH]ccc45)c3)cc2C(F)(F)F)CC1	-99*!	9%	.	18µM*!	.
CCCN1CCC(Oc2cc(Nc3nc(Nc4cccc(F)c4C(N)=O)c4cc[nH]c4n3)c(OC)cc2Cl)CC1	.	.	13µM*	.	.
Cc1cc(/C=C2\SC(=S)NC2=O)c(C)n1-c1ccc(O)cc1	-23	-10%	.	-2%	.
O=C(NCCCN1CCOCC1)c1ccc(/C=C2\Oc3ccccc3N(Cc3ccccc3F)C2=O)cc1	0	?	.	?	.
CCC1CCCCN1S(=O)(=O)c1ccc(N2CCCCS2(=O)=O)cc1 (centres undefined)	-15	.	2%[46.1 µM]	10%	.
COc1ccc2c(c1)[C@@H](NC(C)=O)[C@H](C)[C@@H](c1ccccc1)N2C(=O)Nc1ccc(C(F)(F)F)cc1	-27	.	.	.	.
COc1ccc(CCC(=O)NCc2ccc3c(c2)CCN3C(=O)c2ccc(C)cc2)cc1	11	.	-7%[46.1 µM]	12%	.
CCOC(=O)c1cc2c(=O)n3ccccc3nc2n(Cc2ccco2)c1=NC(=O)c1cccc(F)c1	-13	.	0%[46.1 µM]	19%	-29%[46.1 µM]
O=[N+]([O-])c1cc(/C=N/N/C(=N/c2ccccn2)c2ccccn2)ccc1O	-83*	?	-22%	31%	?
O=C1c2cccnc2C(Nc2ccc(Cl)cc2)N1Cc1cccs1 (centres undefined)	-65*	3%	-18%	-15%	?
COc1ccc(-c2nnc(C3CCN(S(=O)(=O)c4cccc(Cl)c4)CC3)o2)cc1	-94*	.	12%[46.1 µM]	-22%	-2%[46.1 µM]
CC(=O)Nc1ccc(C(=O)N2CCCC(n3cc(C(=O)NCC(C)C)nn3)C2)cc1 (centres undefined)	.	.	.	3%	.
SMILES	HCMV inh	HCV inh	Lassa entry inh	FMDV inh	MARV entry inh
COc1ccccc1CNC(=O)CCC(=O)N1CC2CCCN2c2ccccc21 (centres undefined)	-22	.	-11%[46.1 µM]	-20%	.
COc1ccc(COC(=O)N/N=C(\C)CC(=O)NCc2ccc(Cl)cc2)cc1	-18	2%	?	3%	11%[46.1 µM]
CCC(=O)NC(c1cc(Cl)c2cccnc2c1O)C1CC1 (centres undefined)	-95*	.	.	?	.
Nc1nc(-c2ccc(Oc3ccccc3)cc2)cs1	25	10µM*	.	22%	.
O=C(OCc1ccccc1F)c1ccc2c(c1)-c1ccccc1C2=O	45	9%	2.1µM*	64%	14%
Cc1cc(Cn2nnc3ccccc32)c(O)c(C(C)(C)C)c1	-20	10µM*	.	16%	.
COC(=O)c1ccc2c(=O)n(Cc3ccco3)c(SCC(=O)Nc3cc(C)on3)nc2c1	-95*	-23%	.	0%	.
O=C(Nc1ccc(S(=O)(=O)NC2=NCCCCC2)cc1)c1ccc(Cl)c([N+](=O)[O-])c1	?	?	.	-2%	.
CCOc1ccc(-c2nnc(Nc3ccc(OC)c(C(=O)N4CCCCC4)c3)c3ccccc23)cc1	-23	14µM*	.	-11%	3%
Cc1ccccc1OCCN1C(=O)c2ccccc2C1=O	9	17%	3%	.	0%
Cc1nn(C)cc1CN1CCOc2ccc(CN3CCC(Oc4cccnc4)CC3)cc2C1	.	.	.	-6%	.
O=C(COc1ccc(Cl)cc1)Nc1ccc(C(=O)NCc2cccnc2)cc1	.	13µM*	-22%	14µM*	-27%
CCOc1ccc(NC(=O)CC2C(=O)N(c3ccccc3)C(=O)N2C2CCCC2)cc1 (centres undefined)	-6	.	?	-9%	.
COc1cc(Cl)ccc1OCc1cc(C(=O)N(C)Cc2cccc3cnccc23)no1	?	8.9µM*	?	?	?
COC(=O)[C@]1(CC=Cc2ccccc2)C=C[C@@H](C)[C@H](c2ccccc2Br)N1C(=O)C(F)(F)F	.	.	.	.	13%[14.2 µM]
COC(=O)CN1C(=O)[C@H]2[C@@H](c3ccc(C)o3)N3C(=O)CN(Cc4ccccc4)C(=O)[C@@]3(C)[C@H]2C1=O	-83*	13%	.	-5%	.
O=C(CSc1cn(CCNC(=O)c2cccs2)c2ccccc12)NCc1ccccc1	-33	11µM*	.	-20%	-3%
COc1ccccc1N(CC(O)Cn1c2ccccc2c2ccccc21)S(=O)(=O)c1ccccc1 (centres undefined)	-11	?	26µM*	-19%	?
O=C(CCl)N(Cc1cc(=O)[nH]c2ccccc12)c1ccccc1	-100*	?	.	14µM*	3%
O=C(CSc1ccsc1[N+](=O)[O-])N1CCN(c2ccccn2)CC1	-68*	-25%	-3%	-6%	?
CCOc1cc(CNCc2ccncc2)cc(Br)c1OCc1ccc(F)cc1	-65*	10µM*	-18%	16µM*	?
COc1ccc(CN2C(=O)C(n3cccc3)c3cc(OC)ccc32)cc1 (centres undefined)	-23	.	.	.	.
CCOC(=O)CCN1C(=O)[C@H]2[C@H]3[C@H](O)[C@H](O)C/C(=N/OCc4ccccc4)[C@@H]3CC[C@@H]2C1=O	.	.	.	.	-7%[14.2 µM]
Cc1cccc(NC(=O)c2cc(NC(=O)C3CCCCC3C(=O)O)ccc2N2CCOCC2)c1 (centres undefined)	-7	.	12%	14%	2%
O=C(CCSCc1cccc(Cl)c1)N1CCN(c2ccc(Cl)cc2)CC1	-63*	.	?	-21%	.

High-throughput results: PubChem, National Center for Advancing Translational Sciences (NCATS)
